From PubChem
The list is not random: actives were taken first. Their share in the collection is about 3.3%.
Sm TGR block: blocks Schistosoma mansoni thioredoxin glutathione reductase; Q962Y6; purified TGR, DTNB reduction, TNB absorbance 405 nm; Potency, µM (titrated, usually from 114 µM), for inactives: at the highest dose activity change, negative = inhibition, actives largely listed as inhibitors; hit rate 3% among 360,000; AID 485364; note: nearly all actives have a fitted effect of over 60% in size
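First, TGR (20 nM dispensed) and NADPH were mixed with compound. Second, a 15 min room-temperature incubation followed. Third, further NADPH and then DTNB were added to start the reaction. Finally, TNB absorbance was monitored kinetically.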
Tb PYK inh: T. brucei pyruvate kinase inhibition | hit rate 0.12% among 410,000 | Q57TT1 | TbPYK enzyme, Kinase-Glo Plus ATP luminescence, 45 min | Potency, µM (highest dose often 76.8 µM), for the others: at the highest dose activity, negative = inhibition, usual class: inhibitors | AID 624173; note: nearly all actives have a fitted effect of over 50% in size
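Quantitative HTS: titrated library compounds versus trypanosomal pyruvate kinase in TEA buffer (pH 7.2) containing KCl, MgCl2, BSA and Tween-20. Reactions were initiated with ADP, 130 uM final. Kinase-Glo Plus luminescence was read after 45 min at RT.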
Giardia FBPA inh: Giardia lamblia aldolase inhibition. AID 2451. Potency, µM (highest dose often 59.6 µM), inactives show at the highest dose activity, negative = inhibition, most hits filed as inhibitors. hit rate 0.71% among 290,000. purified Giardia FBPA; note: nearly all actives have a fitted effect of over 55% in size
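Giardia FBPA (40 nM reagent) was preincubated 10 min at RT with compound (up to 57.5 uM final), then substrate plus GAPDH/TPI/NAD/arsenate coupling system with diaphorase/resazurin was added; resorufin fluorescence (525/598 nm) was read after 20 min.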
LmPK inh: blocks Leishmania mexicana pyruvate kinase activity; Q27686; purified LmPK, Kinase-Glo ATP luminescence, 1 h; Potency, µM (doses to about 57.5 µM), without a hit: at the highest dose activity change, negative = inhibition, actives largely listed as inhibitors; hit rate 0.37% among 290,000; AID 1721
Target sequence (Q27686 whole entry, looked up): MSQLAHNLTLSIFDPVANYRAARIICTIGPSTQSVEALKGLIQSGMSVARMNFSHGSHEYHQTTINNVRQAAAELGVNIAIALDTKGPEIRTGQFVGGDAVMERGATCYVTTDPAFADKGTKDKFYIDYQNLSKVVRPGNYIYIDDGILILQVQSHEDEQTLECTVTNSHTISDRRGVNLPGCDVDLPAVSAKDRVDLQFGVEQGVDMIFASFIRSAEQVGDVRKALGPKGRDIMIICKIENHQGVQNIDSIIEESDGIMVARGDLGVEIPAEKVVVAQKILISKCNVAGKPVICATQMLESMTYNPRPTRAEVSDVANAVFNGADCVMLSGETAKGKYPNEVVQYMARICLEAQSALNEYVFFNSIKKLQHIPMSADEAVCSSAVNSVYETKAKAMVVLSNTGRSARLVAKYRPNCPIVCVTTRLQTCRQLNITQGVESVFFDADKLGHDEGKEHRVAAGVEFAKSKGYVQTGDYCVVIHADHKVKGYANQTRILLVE
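Screened at intermediate enzyme activity to detect both inhibitors and activators: LmPK at 0.1 nM, with a 0.5 nM enzyme column as activation reference. PEP 0.5 mM, ADP 0.1 mM; ATP detected by luminescence after 1 h.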
RE007 growth inh: less growth of the S. pombe RE007 Vpr strain | Potency, µM (highest dose often 92.2 µM), without a hit: top-dose activity change, negative = less growth, most hits filed as inhibitors | hit rate 0.21% among 360,000 | S. pombe RE007 Vpr strain, BacTiter-Glo ATP luminescence, 24 h; active = well fitted falling curve with a large enough effect; inconclusive = small, poorly fitted or top-dose-only effect; inactive = no such curve, though single readings can be large or run the other way; note: nearly all actives have a fitted effect of over 50% in size
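Fission yeast strain RE007, carrying one chromosomally integrated HIV-1 vpr copy, was seeded at OD 0.01 in PMG+AL medium with 23 nL pinned compound. After 24 h at 30 °C and 99% humidity, viability was read by BacTiter-Glo luminescence.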
Starred values were filed as active, the others as inactive; i = inactive; ? = inconclusive; / = no result shown; ! = not confirmed by another sample; [ ] = another dose, or the depositor's remark. Unless noted, calls come from the whole dose curve; as a rule, active = well fitted curve in the direction sought with a large enough effect; inconclusive = small, poorly fitted or top-dose-only effect, or another doubt; inactive = no such curve, though single readings can be large; an effect the other way counts as inactive or inconclusive. % is set by controls: 0 for no effect and ±100 for the full control effect; potency is the fitted concentration of half-maximal effect.

SMILES	Sm TGR block	Tb PYK inh	Giardia FBPA inh	LmPK inh	RE007 growth inh
CCOc1ccc(NC(=O)Cn2cc(C(=O)c3ccco3)c3ccccc32)cc1	8%	2%	-3%	-1%	-5%
NC(=O)C1=C[C@H](c2ccc3c(c2)OCO3)C[C@H](OCc2ccc(CO)cc2)O1	56µM*	0%	?	2%	12%
Cc1ccc(Cl)cc1-n1c(CCC(=O)O)ccc1-c1cccs1	40µM*	-12%	/	/	/
Cc1oc(-c2ccc(Cl)cc2)nc1CS(=O)CC(=O)NC1CC1 (stereo unspecified)	16µM*	0%	/	1%	1%
O=C1CN(C(=O)c2c(F)cccc2F)C(c2ccc(F)cc2)c2cc(F)ccc2N1 (stereo unspecified)	3%	0%	9%	4%	4%
COc1ccc(NC(=O)CN(C)CC(=O)Nc2ccccc2SC)cc1	-2%	-20%	?	-8%	4%
O=C(c1ccco1)C12CN3CN(CN(C3)C1)C2	-10%	3%	2%	2%	-15%
O=[N+]([O-])CC(c1ccc(F)cc1)c1c[nH]c2ccccc12 (stereo unspecified)	-7%	-7%	0%	1%	-18%
COc1ccc(-n2c(O)c(/C=N/NS(=O)(=O)c3ccc(C)c([N+](=O)[O-])c3)c3ccccc3c2=O)cc1OC	10µM*	-18%	-10%	2%	2%
CC1=C(n2nnc3ccccc32)C(c2ccccc2)C(C#N)=C(N)O1 (stereo unspecified)	35µM*	-15%	?	4%	-1%
CCOc1cccc2sc(NC(=O)CCS(=O)(=O)c3ccccc3)nc12	-29%	-8%	-6%	-8%	-15%
COC(=O)c1ccc(NC(=O)C2C3C=CC(O3)C2C(=O)O)cc1 (stereo unspecified)	?	-3%	8%	-1%	?
N#Cc1ccc(CSc2nnc(-c3cccnc3)o2)cc1	11%	2%	6%	7%	-7%
COc1ccc(CNCc2cccc(Cl)c2)cc1	-15%	-4%	-17%	-6%	-11%
CCOc1cc(/C=C2\C(=O)N(Cc3ccco3)C(C)=C2C(=O)OC)ccc1O	/	?	?	0%	8%
Cc1ccc(C(=O)N/C(=C\c2ccc(-c3ccccc3[N+](=O)[O-])o2)C(=O)NCCCN(C)C)cc1	8.9µM*	-4%	?	-8%	-7%
O=c1c2ccccc2nc(COc2ccccc2)n1/N=C/c1ccco1	40µM*	3%	-1%	5%	-5%
CSc1cnn(-c2ccccc2)c(=O)c1SC	3%	5%	4%	2%	5%
Cc1oc(-c2ccc(C(=O)NC(C)c3ccccc3)cc2)nc1CS(=O)(=O)c1ccccc1 (stereo unspecified)	?	-35%	/	/	/
Cc1ccc(CN2CCN(CCCc3ccccc3)CC2CCO)cc1 (stereo unspecified)	-1%	-20%	8%	-4%	0%
N#C/C(=C\c1ccc(O)c(O)c1)S(=O)(=O)c1ccccc1	45µM*	-10%	?	-4%	-3%
COC(=O)c1c(Oc2ccc(OC)cc2)nnc(-c2ccccc2)c1-c1ccccc1	4%	0%	/	/	/
Cc1noc(C)c1C(=O)NNc1ccc(C(C)C)cc1	20µM*	-2%	5%	7%	14%
CN1C2CCC1/C(=C/c1ccccn1)C(=O)/C2=C\c1ccccn1	-25%	-13%	-10%	-5%	?
Cn1nnnc1Sc1ncnc2scc(-c3ccc(-c4ccccc4)cc3)c12	/	2%	/	/	/
SMILES	Sm TGR block	Tb PYK inh	Giardia FBPA inh	LmPK inh	RE007 growth inh
CCn1c2ccccc2c2c3ncc4cccn4c3ccc21	28µM*	-6%	-8%	3%	-23%
COc1cccc(C(=O)O/N=C(\N)c2ccccn2)c1	9%	?	11%	14µM*	?
Nc1ccc2ncccc2c1	-4%	-28%	2.2µM*	-10%	-4%
Cc1cccc(OCC(=O)NN2C(=O)C3C4C=CC(O4)C3C2=O)c1 (stereo unspecified)	/	0%	3%	4%	3%
Cn1cnc(C(=O)N2CCN(c3ccccc3)CC2)c1C(=O)N1CCN(c2ccccc2)CC1	20µM*	-10%	/	/	22%
Cc1ccc(NC(=O)CSc2n[nH]c(N)n2)cc1S(=O)(=O)N1CCOCC1	1%	-7%	3%	0%	-9%
CCCCc1cc(-c2n[nH]c(=S)o2)c2ccccc2n1	45µM*	-32%	-4%	0%	-6%
Cc1cc(C(=O)NNc2ccc(C)c(C)c2)no1	50µM*	5%	-4%	1%	6%
CS(=O)(=O)c1nc(S(=O)(=O)c2ccc(Cl)cc2)c(NCc2ccccn2)s1	35µM*	3%	-1%	1%	5%
Cc1ccc(CN(C)c2nc(-c3cccnc3)nc3ccccc23)o1	40µM*	-5%	1%	-1%	3%
CC(C)c1c(O)nc(SCCN(C)C)[nH]c1=O	18%[11.4 µM]	3%	-4%	14%	6%
O=C(NC(=S)NC(=O)c1ccccc1F)c1ccccc1F	2.8µM*	3%	?	0%	-1%
CCN1C(=O)[C@H]2[C@@H](c3ccc(-c4cccc(Cl)c4)c(OC)c3)N[C@@](Cc3ccccc3)(C(=O)OC)[C@H]2C1=O	28µM*	0%	/	/	2%
O=C(C=Cc1ccco1)c1ccc2ccccc2c1	/	-21%	/	/	-7%
Cc1ccc(S(=O)(=O)Nc2nc(C)c(C)s2)cc1	0%	2%	?	8%	12%
COc1cc(/C=N/n2nnnc2N)ccc1OCc1c(C)no[n+]1[O-]	1%	-6%	2%	-2%	5%
O=C(NC(Cc1ccccc1)C(=O)O)/C(=C\c1ccc(Cl)cc1)NC(=O)c1ccco1 (stereo unspecified)	?	-8%	-12%	-1%	0%
CN1CCN(C(=O)C2=C[C@@H](c3ccc(C(F)(F)F)cc3)C[C@@H](OCCCCO)O2)CC1	45µM*	0%	-6%	2%	3%
COc1ccc2c(C(=O)CCl)c[nH]c2c1	4.5µM*	1%	-13%	2%	-15%
CCOc1cc(N2CCOCC2)c(OCC)cc1NC(C)C(=O)N1CCN(CC)CC1 (stereo unspecified)	-33%	5%	5µM*	-7%	-15%
